Laboratory results: PubChem BioAssay (Tox21)
Values joined by “and” are separate entries in the source; they are usually repeats but may differ in a detail not shown here. Identical values can stand only once. Records with an inconclusive call do not appear. Unmarked numbers belong to inactive results. Active and inactive are the calls of the source. The call rests on the fitted dose curve.

Biological target: 5-hydroxytryptamine receptor 2A (Homo sapiens) (UniProt P28223)
Experiment: 5-hydroxytryptamine receptor 2A (HTR2A) small molecule antagonists, cell-based qHTS assay (AID 1963586); further: nearly all actives have a fitted effect of over 45% in size
Conditions: HTR2A-CHO cells, DOI-induced calcium flux, fluorescence; series mostly up to 61.5 µM; activity, negative = inhibition: at the top concentration
Description: National Center for Advancing Translational Sciences [NCATS]
Division of Preclinical Innovation [DPI]
U.S. Environmental Protection Agency [EPA]
National Institutes of Environmental Health Sciences [NIEHS]
National Toxicology Program [NTP]
U.S. Food and Drug Administration [FDA]
The HTR2A receptor is a subtype of the 5-HT2 receptor that belongs to the serotonin receptor family and is a G protein-coupled receptor (GPCR). The HTR2A-CHO cell line stably expressing human 5-hydroxytryptamine receptor 2A (HTR2A) can be used for screening antagonists of interactions between 5-HT2 and its ligands. The HTR2A-CHO calcium flux assay is a homogeneous fluorescence-based assay for detecting the intracellular calcium level using FDSS kinetic plate reader system.
Tox21 Assay Protocol Summary:
HTR2A-CHO cells were dispensed at 2000 cells/3uL/well in 1536-well black-clear bottom plates using a Multidrop Dispenser. After the assay plates were incubated at a 37 C/5% CO2 incubator for 18 h, 3 uL of Dye Loading Buffer was transferred to the assay plate by a Flying Reagent Dispenser. The assay plates were incubated at 37 C for 1h. For antagonist mode, 23 nL of compounds dissolved in DMSO, positive controls or DMSO only was transferred to the assay plate by a pin tool. After 5 min incubation at room temperature, 1.5 uL of 4-Iodo-2,5-dimethoxy-alpha-methylbenzeneethanamine hydrochloride (DOI) at 4nM was added to each well. The fluorescence intensity in the plates was measured using FDSS 7000EX kinetic plate reader for 3 min at 1 sec intervals.
On the % scale 0 is the no-effect control and ±100 the full control effect; potency means the concentration at half of the fitted maximal effect.

5-hydroxytryptamine receptor 2A (Homo sapiens), sequence (P28223 whole entry, looked up): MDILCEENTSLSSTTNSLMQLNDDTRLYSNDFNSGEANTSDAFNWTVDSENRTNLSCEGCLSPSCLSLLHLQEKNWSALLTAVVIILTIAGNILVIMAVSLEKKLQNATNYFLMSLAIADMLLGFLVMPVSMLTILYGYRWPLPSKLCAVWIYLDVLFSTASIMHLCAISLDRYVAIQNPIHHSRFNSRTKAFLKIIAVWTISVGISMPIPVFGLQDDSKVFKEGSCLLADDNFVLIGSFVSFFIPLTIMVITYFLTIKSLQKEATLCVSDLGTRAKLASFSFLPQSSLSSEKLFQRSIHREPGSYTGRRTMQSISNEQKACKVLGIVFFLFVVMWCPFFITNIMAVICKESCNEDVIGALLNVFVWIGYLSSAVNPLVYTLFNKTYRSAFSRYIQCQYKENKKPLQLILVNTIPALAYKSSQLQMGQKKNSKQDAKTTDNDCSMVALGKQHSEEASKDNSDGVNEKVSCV

SMILES | activity, negative = inhibition | Potency
CS(=O)(=O)c1ccc([C@@H](O)[C@@H](CF)NC(=O)C(Cl)Cl)cc1 | 7.41% [at 28.5 µM] | 
Sc1nc2ccccc2s1 | 2.22% | 
O=C1c2ccccc2C(=O)c2cc(S(=O)(=O)O)ccc21 | -2.13% | 
Cc1ccccc1OCC(=O)O | -16.6% | 
CCN(CC)c1ccc2c(-c3ccccc3C(=O)O)c3ccc(=[N+](CC)CC)cc-3oc2c1 | 7.51% | 
O=[N+]([O-])c1ccc(O)cc1 |  | inactive
CCCCCCCCCCCCCC(=O)OC | 23.6% | 
O=S(=O)(c1cccc2cnccc12)N1CCCNCC1 | 72.7% [at 28.5 µM] | 
COCCOC(=O)CC#N | 5.02% | 
Cc1c(C(=O)O)c(O)cc2c1C(=O)c1c(O)c([C@@H]3O[C@H](CO)[C@@H](O)[C@H](O)[C@H]3O)c(O)c(O)c1C2=O |  | inactive
CC(=O)OC(C)C[N+](C)(C)C (stereo not given) | 6.52% [at 28.5 µM] | 
CN(C)CC/C=C1\c2ccccc2Sc2ccc(Cl)cc21 |  | 72.9 nM (active)
O=C1OC(=O)c2c(Br)c(Br)c(Br)c(Br)c21 | 5.02% | 
O=[N+]([O-])c1ccc(O)c2ncccc12 | 66.1% [at 28.5 µM] | 
CCCc1ncc(C[n+]2ccccc2C)c(N)n1 | 5.6% [at 28.5 µM] | 
CC(C)C[C@H](NC(=O)[C@H](Cc1ccccc1)NC(=O)c1cnccn1)B(O)O | 2.8% [at 28.5 µM] | 
CC/C=C\CCCCCO | 12.5% | 
C=CCOCC(O)CCl (stereo not given) | -1% | 
O=C(c1ccccc1)c1ccc(O)cc1O |  | 38.2 µM (active) and 33.4 µM (active)
COc1ccccc1N1CCN(CC(O)COc2cccc3ccccc23)CC1 (stereo not given) |  | 5790 nM (active)

SMILES | activity, negative = inhibition | Potency
C=C1CC[C@H]2C[C@@H]1C2(C)C | 0.334% | 
CC(=O)c1ccc2c(c1)N(CCCN(C)C)c1ccccc1S2 |  | 25.9 nM (active)
CCC(C)(C)OC | 6.79% | 
CCOC(=O)c1ccc(N(C)C)cc1 | 8.11% | 
CCC1OCC(COc2ccc(Oc3ccccc3)cc2)O1 (stereo not given) | -3.95% | 
CCN(CC)C(=O)c1ccc(O)c(OC)c1 | -27.7% [at 28.5 µM] | 
CO/N=C(/C(=O)N[C@@H]1C(=O)N2C(C(=O)[O-])=C(C[n+]3ccn4ncccc43)CS[C@H]12)c1nsc(N)n1 | 4.49% [at 28.5 µM] | 
O=C(O)/C=C/c1ccc(O)c(O)c1 | 14.7% | 
C=C[Si](OC(C)=O)(OC(C)=O)OC(C)=O | -20.8% | 
CCCCCC(C)OC(=O)COc1ccc(Cl)c2cccnc12 (stereo not given) | -26.1% | 
OCc1c[nH]c2ccccc12 | -62.4% | 
C[C@@H]1CN(c2c(F)c(F)c3c(=O)c(C(=O)O)cn(C4CC4)c3c2F)C[C@H](C)N1 | 0.835% [at 12.7 µM] | 
CCCCOCC(C)OCC(C)O (stereo not given) | -18.3% | 
CCO/C=C1\N=C(c2ccccc2)OC1=O | -5.8% | 
C=C(C)C(=O)OCCOCCOC(=O)C(=C)C | -7.85% | 
C[C@@H](N)C(=O)O | -13.8% [at 28.5 µM] | 
CCC(=O)OCCC(C)CCC=C(C)C (stereo not given) | 2.48% | 
Cc1ccc2c(Br)cc(Br)c(O)c2n1 | -25.7% [at 28.5 µM] | 
CC(O)CC(C)O (stereo not given) | 17.5% | 
COc1cc(C(=O)OCCCN2CCCN(CCCOC(=O)c3cc(OC)c(OC)c(OC)c3)CC2)cc(OC)c1OC | -11% [at 28.5 µM] | 
